Screen size: about 5,500 compounds; about 2,000 (36%) were called active. Another 18% or so got no clear call; they are omitted. Some of the results follow. A number with no mark means an inactive call. Rule as the data show it: active = normalized growth mostly below about 0.91 (no sharp cut-off); inconclusive = no clear call, values can overlap the other calls; inactive = mostly above about 0.92.
Assay: chemical genetic growth profiling, strain panel (AID 1159580);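 also: tested at 20 µM; growth read once vehicle control cultures reached saturation at 30 °C; 1 = growth at the plate median or of vehicle wells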
Details: growth OD

With C#CCCCCCCCCCCCC(O)CC(O)CO (configuration not stated) the normalized growth (S. cerevisiae deletion strains, locus YJR075W, strain HOC1, stronger effect = lower value) was 0.987, the normalized growth (S. cerevisiae deletion strains, locus YKL009W, strain mrt4, stronger effect = lower value) was 1 and the normalized growth (S. cerevisiae deletion strains, locus YKL068W, stronger effect = lower value) was 1.01. The normalized growth (S. cerevisiae deletion strains, locus YKL085W, strain MDH1 (second series), stronger effect = lower value) was 1.01, the normalized growth (S. cerevisiae deletion strains, locus YKL085W, strain MDH1, stronger effect = lower value) was 1.01 and the normalized growth (S. cerevisiae deletion strains, locus YKL160W, strain elf1, stronger effect = lower value) was 0.97. It also gave a normalized growth (S. cerevisiae deletion strains, locus YKL190W, strain CNB1, stronger effect = lower value) of 0.999, a normalized growth (S. cerevisiae deletion strains, locus YKR001C, strain vps1, stronger effect = lower value) of 1 and a normalized growth (S. cerevisiae deletion strains, locus YKR026C, strain gcn3, stronger effect = lower value) of 0.982. The normalized growth (S. cerevisiae deletion strains, locus YKR091W, strain srl3, stronger effect = lower value) was 0.979, the normalized growth (S. cerevisiae deletion strains, locus YLL001W, strain dnm1, stronger effect = lower value) was 0.961 and the normalized growth (S. cerevisiae deletion strains, locus YLL026W, stronger effect = lower value) was 0.993. It also gave a normalized growth (S. cerevisiae deletion strains, locus YLL041C, strain sdh2, stronger effect = lower value) of 0.986, a normalized growth (S. cerevisiae deletion strains, locus YLR027C, strain aat2, stronger effect = lower value) of 0.986 and a normalized growth (S. cerevisiae deletion strains, locus YLR039C, strain RIC1, stronger effect = lower value) of 1.08. The normalized growth (S. cerevisiae deletion strains, locus YLR058C, strain SHM2, stronger effect = lower value) was 1, the normalized growth (S. cerevisiae deletion strains, locus YLR102C, strain apc9, stronger effect = lower value) was 1.01 and the normalized growth (S. cerevisiae deletion strains, locus YLR113W, strain HOG1, stronger effect = lower value) was 0.832 (active). The normalized growth (S. cerevisiae deletion strains, locus YLR221C, strain rsa3, stronger effect = lower value) was 0.974, the normalized growth (S. cerevisiae deletion strains, locus YLR258W, strain gsy2, stronger effect = lower value) was 0.99 and the normalized growth (S. cerevisiae deletion strains, locus YLR262C, strain YPT6 (second series), stronger effect = lower value) was 0.966. It also gave a normalized growth (S. cerevisiae deletion strains, locus YLR262C, strain YPT6, stronger effect = lower value) of 1.07, a normalized growth (S. cerevisiae deletion strains, locus YLR268W, strain sec22, stronger effect = lower value) of 1 and a normalized growth (S. cerevisiae deletion strains, locus YLR320W, strain mms22, stronger effect = lower value) of 0.946. The normalized growth (S. cerevisiae deletion strains, locus YLR330W, strain CHS5, stronger effect = lower value) was 0.99, the normalized growth (S. cerevisiae deletion strains, locus YLR342W, strain FKS1 (second series), stronger effect = lower value) was 0.975 and the normalized growth (S. cerevisiae deletion strains, locus YLR342W, strain FKS1, stronger effect = lower value) was 0.985. For the same compound, the normalized growth (S. cerevisiae deletion strains, locus YLR357W, strain rsc2, stronger effect = lower value) was 0.954, the normalized growth (S. cerevisiae deletion strains, locus YLR370C, strain arc18, stronger effect = lower value) was 0.985 and the normalized growth (S. cerevisiae deletion strains, locus YLR371W, strain rom2, stronger effect = lower value) was 1.01. The normalized growth (S. cerevisiae deletion strains, locus YLR384C, strain iki3, stronger effect = lower value) was 0.98, the normalized growth (S. cerevisiae deletion strains, locus YLR418C, strain cdc73, stronger effect = lower value) was 1.02 and the normalized growth (S. cerevisiae deletion strains, locus YML016C, strain PPZ1, stronger effect = lower value) was 1. For the same compound, the normalized growth (S. cerevisiae deletion strains, locus YML032C, strain rad52, stronger effect = lower value) was 1.02, the normalized growth (S. cerevisiae deletion strains, locus YML120C, strain ndi1, stronger effect = lower value) was 0.986 and the normalized growth (S. cerevisiae deletion strains, locus YML124C, strain tub3, stronger effect = lower value) was 1.01. It also gave a normalized growth (S. cerevisiae deletion strains, locus YMR058W, strain fet3, stronger effect = lower value) of 0.991, a normalized growth (S. cerevisiae deletion strains, locus YMR078C, strain ctf18, stronger effect = lower value) of 1 and a normalized growth (S. cerevisiae deletion strains, locus YMR125W, strain sto1, stronger effect = lower value) of 0.967. For the same compound, the normalized growth (S. cerevisiae deletion strains, locus YMR129W, stronger effect = lower value) was 0.988, the normalized growth (S. cerevisiae deletion strains, locus YMR205C, strain PFK2, stronger effect = lower value) was 0.962 and the normalized growth (S. cerevisiae deletion strains, locus YMR223W, strain ubp8, stronger effect = lower value) was 1.01. It also gave a normalized growth (S. cerevisiae deletion strains, locus YMR231W, strain pep5, stronger effect = lower value) of 0.974, a normalized growth (S. cerevisiae deletion strains, locus YMR263W, strain SAP30, stronger effect = lower value) of 1 and a normalized growth (S. cerevisiae deletion strains, locus YMR307W, strain GAS1, stronger effect = lower value) of 1.19. It also gave a normalized growth (S. cerevisiae deletion strains, locus YNL067W, strain RPL9B, stronger effect = lower value) of 0.987, a normalized growth (S. cerevisiae deletion strains, locus YNL071W, strain lat1, stronger effect = lower value) of 0.988 and a normalized growth (S. cerevisiae deletion strains, locus YNL128W, strain TEP1, stronger effect = lower value) of 1.01. The normalized growth (S. cerevisiae deletion strains, locus YNL153C, strain GIM3, stronger effect = lower value) was 1, the normalized growth (S. cerevisiae deletion strains, locus YNL183C, strain NPR1, stronger effect = lower value) was 0.774 (active) and the normalized growth (S. cerevisiae deletion strains, locus YNL209W, strain ssb2, stronger effect = lower value) was 0.996. The normalized growth (S. cerevisiae deletion strains, locus YNL233W, strain BNI4, stronger effect = lower value) was 0.991, the normalized growth (S. cerevisiae deletion strains, locus YNL248C, strain rpa49, stronger effect = lower value) was 0.97 and the normalized growth (S. cerevisiae deletion strains, locus YNL250W, strain rad50, stronger effect = lower value) was 1.03. For the same compound, the normalized growth (S. cerevisiae deletion strains, locus YNL271C, strain bni1, stronger effect = lower value) was 1.02, the normalized growth (S. cerevisiae deletion strains, locus YNL298W, strain CLA4, stronger effect = lower value) was 1.01 and the normalized growth (S. cerevisiae deletion strains, locus YNL307C, strain MCK1, stronger effect = lower value) was 0.98. The normalized growth (S. cerevisiae deletion strains, locus YNL322C, strain KRE1 (second series), stronger effect = lower value) was 0.978, the normalized growth (S. cerevisiae deletion strains, locus YNL322C, strain KRE1, stronger effect = lower value) was 1 and the normalized growth (S. cerevisiae deletion strains, locus YNR049C, strain mso1, stronger effect = lower value) was 0.992. For the same compound, the normalized growth (S. cerevisiae deletion strains, locus YNR052C, strain pop2, stronger effect = lower value) was 1.01, the normalized growth (S. cerevisiae deletion strains, locus YOL006C, strain TOP1, stronger effect = lower value) was 0.96 and the normalized growth (S. cerevisiae deletion strains, locus YOL012C, strain htz1) was 0.976. For the same compound, the normalized growth (S. cerevisiae deletion strains, locus YOL147C, strain pex11, stronger effect = lower value) was 1, the normalized growth (S. cerevisiae deletion strains, locus YOR001W, strain rrp6, stronger effect = lower value) was 0.998 and the normalized growth (S. cerevisiae deletion strains, locus YOR061W, strain CKA2, stronger effect = lower value) was 0.921. It also gave a normalized growth (S. cerevisiae deletion strains, locus YOR069W, strain VPS5, stronger effect = lower value) of 1, a normalized growth (S. cerevisiae deletion strains, locus YOR070C, strain gyp1, stronger effect = lower value) of 0.977 and a normalized growth (S. cerevisiae deletion strains, locus YOR080W, strain dia2, stronger effect = lower value) of 0.994. It also gave a normalized growth (S. cerevisiae deletion strains, locus YOR083W, strain WHI5, stronger effect = lower value) of 0.95, a normalized growth (S. cerevisiae deletion strains, locus YOR106W, strain vam3, stronger effect = lower value) of 0.977 and a normalized growth (S. cerevisiae deletion strains, locus YOR136W, strain idh2, stronger effect = lower value) of 0.998. The normalized growth (S. cerevisiae deletion strains, locus YOR144C, strain elg1, stronger effect = lower value) was 1.01, the normalized growth (S. cerevisiae deletion strains, locus YOR184W, strain ser1, stronger effect = lower value) was 1.01 and the normalized growth (S. cerevisiae deletion strains, locus YOR231W, strain MKK1, stronger effect = lower value) was 0.851 (active). It also gave a normalized growth (S. cerevisiae deletion strains, locus YOR265W, strain rbl2, stronger effect = lower value) of 0.99, a normalized growth (S. cerevisiae deletion strains, locus YOR270C, strain vph1, stronger effect = lower value) of 0.944 and a normalized growth (S. cerevisiae deletion strains, locus YOR290C, strain snf2, stronger effect = lower value) of 0.948. The normalized growth (S. cerevisiae deletion strains, locus YOR316C, strain cot1, stronger effect = lower value) was 1.01, the normalized growth (S. cerevisiae deletion strains, locus YPL051W, strain arl3, stronger effect = lower value) was 0.989 and the normalized growth (S. cerevisiae deletion strains, locus YPL055C, strain LGE1, stronger effect = lower value) was 0.994. The normalized growth (S. cerevisiae deletion strains, locus YPL078C, strain atp4, stronger effect = lower value) was 0.981, the normalized growth (S. cerevisiae deletion strains, locus YPL106C, strain sse1, stronger effect = lower value) was 0.981 and the normalized growth (S. cerevisiae deletion strains, locus YPL240C, strain hsp82, stronger effect = lower value) was 0.998. For the same compound, the normalized growth (S. cerevisiae deletion strains, locus YPL241C, strain CIN2, stronger effect = lower value) was 1, the normalized growth (S. cerevisiae deletion strains, locus YPL256C, strain CLN2, stronger effect = lower value) was 0.881 and the normalized growth (S. cerevisiae deletion strains, locus YPR119W, strain clb2, stronger effect = lower value) was 1.01. The normalized growth (S. cerevisiae deletion strains, locus YPR141C, strain kar3, stronger effect = lower value) was 1.04, the normalized growth (S. cerevisiae deletion strains, locus YPR163C, strain tif3, stronger effect = lower value) was 0.997 and the normalized growth (S. cerevisiae deletion strains, locus YPR167C, strain met16, stronger effect = lower value) was 1.01. It also gave a normalized growth (S. cerevisiae deletion strains, strain wtn01, stronger effect = lower value) of 1.01 and a normalized growth (S. cerevisiae strains, strain wild type, stronger effect = lower value) of 0.992.

From PubChem BioAssay AID1159580 (chemical genetic matrix, 2015)
